# High-throughput results (PubChem)
# Shown is part of a subset that was picked to be rich in hits.
# ST2 IL33 inh: inhibitors of human ST2 (IL1RL1) binding to IL-33 | hit rate 2.3% among 78,000 | Q01638 | AlphaLISA ST2-Fc/biotin-IL-33 interaction, 1 h | inhibition, % for hits at 17 µM; in the data active = inhibition above about 30%
# Target sequence (Q01638 whole entry, looked up): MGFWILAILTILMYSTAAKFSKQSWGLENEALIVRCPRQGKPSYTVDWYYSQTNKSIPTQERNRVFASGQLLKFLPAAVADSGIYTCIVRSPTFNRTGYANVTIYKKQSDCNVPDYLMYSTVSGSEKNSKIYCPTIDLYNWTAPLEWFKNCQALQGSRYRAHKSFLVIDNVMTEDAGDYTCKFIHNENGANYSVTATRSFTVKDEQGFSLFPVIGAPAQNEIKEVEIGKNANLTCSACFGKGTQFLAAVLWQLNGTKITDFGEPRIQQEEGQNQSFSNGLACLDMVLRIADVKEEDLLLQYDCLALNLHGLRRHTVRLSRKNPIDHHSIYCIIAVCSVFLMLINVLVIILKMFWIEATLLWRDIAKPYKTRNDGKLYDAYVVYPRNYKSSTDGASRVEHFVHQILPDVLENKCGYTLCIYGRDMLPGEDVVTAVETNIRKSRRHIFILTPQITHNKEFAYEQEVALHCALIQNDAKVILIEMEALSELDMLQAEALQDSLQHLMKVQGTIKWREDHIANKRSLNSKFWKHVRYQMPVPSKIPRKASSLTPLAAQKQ
# A number is an active result; n = inactive; ! = a repeat was not active.
SMILES,ST2 IL33 inh
Cn1c(/C=C/c2ccc(Br)cc2)nc2ccccc2c1=O,n
O=C1CC(c2ccc(Cl)cc2)c2cc(Br)c3ccccc3c2N1 (stereo not given),n
O=C(Nc1ccc2c(c1)OCO2)c1cc(-c2ccccc2O)on1,n
CC(=O)Nc1ccc(Cl)c(C(=O)NC(c2ccncc2)c2ccccc2C)c1 (stereo not given),n
Cc1cc(C)nc(NS(=O)(=O)c2ccc(NC(=O)c3ccc(-c4ccccc4)cc3)cc2)n1,n
COc1ccc(C(=O)NCCNc2ccc([N+](=O)[O-])cc2)cc1Cl,n
N=c1c(C(=O)NCc2ccco2)cc2c(=O)n3ccccc3nc2n1CCCO,n
O=C(CN1CCN(Cc2ccc(Cl)cc2)C1=O)NC1CCCCC1,n
N#CC1=C(N)OC2=C(C(=O)CCC2)C1c1ccccc1F (stereo not given),n
CC1=CC(=NC(=NS(=O)(=O)c2ccc(C)cc2)c2ccccc2)C(C)=CC1=O,44%
CCN(CC)c1cc(C)c2cc(NC(=O)c3cnccn3)ccc2n1,n
CCOc1ccc(S(=O)(=O)NCC(=O)O)cc1,n
COc1ccccc1/C=C/c1[nH]c(=O)[nH]c(=O)c1[N+](=O)[O-],n
COc1cc(COC2CN(Cc3ccc(O)cc3)CC(=O)N(C(C)C)C2)cc(OC)c1 (stereo not given),n
CCOc1ccc(N=C(c2cccc([N+](=O)[O-])c2)N2CCOCC2)cc1,n
Cc1cc(O)c(C=Nc2cccc(C(=O)O)c2)c(C)c1Cl,n
O=C(NC1CCCCCC1)c1cc2cc3ccc(Cl)cc3nc2o1,36%!
O=C(/C=C/c1ccccc1)CC(O)CCc1ccccc1 (stereo not given),n
COc1ccc(Br)cc1/C=C1\C(=O)N(c2cccc(Cl)c2)N=C1C,n
CCC1=C(O)C(C)(C)C(c2ccc(Cl)cc2)OC1=O (stereo not given),n
Cc1cc(NC(=O)CSc2nnc3c4ccccc4n(C(C)C)c3n2)no1,n
COc1ccccc1NC(=O)N1C[C@@H]2C[C@H](C1)c1ccc(-c3ccc(NC(C)=O)cc3)c(=O)n1C2,n
CCOC(=O)C1=C(N)OC2=C(C(=O)CC(c3ccccc3)C2)C1c1cccc(Cl)c1 (stereo not given),n
COc1cccc(OCCCCOc2cccc(OC)c2)c1,n
CCN(CC)CCNC(=O)CN1C(=O)/C(=C\c2ccc(Cl)cc2)Sc2ccccc21,33%
SMILES,ST2 IL33 inh
CCN(C(=O)Cc1c(C(=O)O)[nH]c2ccccc12)c1ccc(F)cc1,n
Cc1ccccc1NC(=O)c1cccc(Br)c1,n
O=C(CC[C@@H]1CNC(=O)[C@@H]2C[C@H](NC(=O)c3ccc(F)c(Cl)c3)CN12)NCc1ccccc1,n
Cc1nc2sc(C(c3ccccc3)N3CCN(Cc4ccccc4)CC3)c(O)n2n1 (stereo not given),n
CCN(CC)CCNC(=O)C1(O)c2ccccc2NC(=O)N1c1ccc(OC)cc1OC (stereo not given),n
CN(c1ccc(Br)cc1)S(=O)(=O)c1cccc2nsnc12,n
CC(=O)N1CCC(N(CCCOC(C)C)S(=O)(=O)c2ccc(C(C)(C)C)cc2)CC1,n
CC(=O)c1cccc(NC(=O)O[C@@H]2CO[C@H]3[C@@H]2OC[C@@H]3NC(=S)Nc2cc(C)cc(C)c2)c1,n
O=C1OC(c2cc([N+](=O)[O-])ccc2Cl)=N/C1=C\c1cccc(I)c1,n
O=[N+]([O-])c1ccccc1S(=O)(=O)Nc1cccc(C(F)(F)F)c1,n
CC(c1nnc(SCC(=O)O)n1-c1ccccc1)n1ccnc1 (stereo not given),31%
CC(NC1CCC2(CCNCC2)CC1)c1ccc(S(C)(=O)=O)cc1 (stereo not given),n
Cc1ccc(NCC(O)Cn2c(C)c(C)c3ccccc32)cc1C (stereo not given),n
Cc1nc2ccccc2c2c1C(=O)N(c1cccc(Cl)c1)C2=O,n
Cc1ccc(-c2csc(/C(C#N)=C/c3ccccc3[N+](=O)[O-])n2)c(C)c1,57.0%
Cc1ccc(Nc2nc(-c3ccc([N+](=O)[O-])cc3)cs2)cc1C,33%
Cc1cc(OC(C)C)nc(-c2ccccc2O)n1,n
Cc1cccc(C2=N/C(=C\c3cccc([N+](=O)[O-])c3)C(=O)O2)c1,n
CSc1nc2nc3c(cc2c(=O)n1-c1ccccc1C)COC(C)(C)C3,n
CCc1ccccc1NC(=O)Nc1cccc(Cl)c1,n
COc1ccc(-c2nc(-c3cccc([N+](=O)[O-])c3)no2)cc1,n
O=C1NC2=C(C(=O)c3ccccc32)C(c2ccccc2)N1 (stereo not given),n
Cc1ccc(-c2onc3ccc(Cl)cc23)cc1,45.0%
OCCN1CCN(C(c2ccccc2)c2ccc3cccnc3c2O)CC1 (stereo not given),n
O=C(O)c1cccc(NC(=O)c2cccc(C(=O)Nc3cccc(C(=O)O)c3)c2)c1,n
SMILES,ST2 IL33 inh
COc1ccc2cc(S(=O)(=O)N3CCN(C)CC3)ccc2c1,n
CCN(CCNC(=O)CN1C(=O)/C(=C/c2ccccc2F)Sc2ccccc21)c1ccccc1,42%
COc1ccc(Nc2nc3ccc(F)cc3s2)cc1,n
O=C1c2ccccc2C(=O)[C@H]2C3c4ccccc4C(c4ccccc43)[C@@H]12,32.0%
COc1ccc(Cc2nc3cc(C)c(C)cc3[nH]c2=O)cc1Br,31%
CN1CCN(C(=O)C(=O)Nc2ccc3c(c2)OCO3)CC1,n
CC(C)(C)C(=O)ON1C(=O)c2ccccc2C1=O,n
COc1ccc(CNC(=O)C2CCCN2S(=O)(=O)c2cc3c(cc2C)NC(=O)CO3)cc1 (stereo not given),n
Cc1nnnn1-c1ccc(CC(=O)NC(C)C2=CCCCC2)cc1 (stereo not given),n
Cn1ccnc1CN1C(=O)CO[C@H]2CN(C(=O)C3CCCCC3)C[C@H]21,n
COc1ccc(-c2cc(C(F)(F)F)nc(NCc3ccccc3)n2)cc1OC,n
O=C(Nc1c2c(nn1-c1cccc(Cl)c1)CS(=O)C2)c1cccc(C(F)(F)F)c1 (stereo not given),n
Cc1cccc(C2=N/C(=C\c3ccccc3)C(=O)O2)c1,46.0%
CC(C)CNC(=O)/C=C/C=C/Cc1cccs1,n
Cc1ccc(C(=O)Nc2ccc3c(c2)OCO3)cc1,30%!
O=C(NC1CC1)c1cc2nc(-c3ccco3)cc(C(F)(F)Cl)n2n1,n
Cc1cc(NC(=O)c2cc(-c3ccc(Cl)c(Cl)c3)on2)no1,n
Cc1cc(NC(=O)Cc2ccc(F)cc2)no1,n
O=C(NCCSc1c[nH]c2ccccc12)c1cccc2ccccc12,n
COc1ccccc1Nc1ncnc2sc(C)c(S(=O)(=O)N3CCC(C)CC3)c12,n
Nc1nc(-c2ccc(-c3ccccc3CN3CCOCC3)cc2)cs1,34.0%
CCc1ccc(S(=O)(=O)N=C2C=C(Nc3ccccc3OC)C(=O)c3ccccc32)cc1,95.0%
CCOc1ccc(-c2cc3cc(OC)c(OC)cc3c(CC)n2)cc1,n
Cc1ccc(C2=NN(C(=O)CCC(=O)O)C(c3ccc(Cl)cc3)C2)cc1 (stereo not given),n
Cc1ccccc1CCN1CCC(CN(C(=O)c2ccc3n[nH]nc3c2)C2CCCC2)CC1,n
